Experimental data taken from PubChem BioAssay.
Calls of active or inactive are those of the source.

Columns and labels:
[1] = test system: PRMT1 (protein arginine N-methyltransferase 1); assay: small molecules binding arginine methyltransferase PRMT1 – biochemical, small-molecule microarray, 635 nm fluorescence, primary screen (AID 1088); conditions: higher = more signal;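 further: binding of Prmt1 protein to compounds spotted on small-molecule microarray slides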
[2] = growth effects on S. cerevisiae YJM789 – YJM789 clinical isolate, OD600, 24 h, basal, primary screen (AID 1089); conditions: higher = more signal, called active from +8 up or from −8 down;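 further: growth of clinical yeast isolate S. cerevisiae YJM 789 seeded 1000 cells per well; test concentration not given here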
[3] = S. pombe growth modifiers, basal conditions – strain 972, OD600, 24 h, no modulator, primary screen (AID 1090);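 further: basal condition with compound alone and no growth modifier present; test concentration not given here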; conditions: S. pombe 972 growth, higher = more signal, called active from +8 up or from −8 down
[4] = budding yeast growth modifiers under rapamycin – strain BY4716, OD600, 96 h, primary screen (AID 1091); further: test concentration not given here; conditions: S. cerevisiae BY4716 + rapamycin, higher = more signal, called active from +8 up or from −8 down
[5] = target: Torsin-1A-interacting protein 2 (Homo sapiens) (UniProt Q8NFQ8); assay: small molecules binding lysate-expressed LULL1 – cell lysate, human LULL1 lysate, 635/667 nm fluorescence, primary screen (AID 1092); conditions: small-molecule microarray, hLULL1 lysate binding, 635 nm fluorescence; higher = more signal;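 further: probe is lysate of COS7 cells overexpressing human LULL1; score merges per-feature 667 nm fluorescence with signal-to-noise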
Sequence of Torsin-1A-interacting protein 2 (Homo sapiens) (Q8NFQ8 whole entry, looked up): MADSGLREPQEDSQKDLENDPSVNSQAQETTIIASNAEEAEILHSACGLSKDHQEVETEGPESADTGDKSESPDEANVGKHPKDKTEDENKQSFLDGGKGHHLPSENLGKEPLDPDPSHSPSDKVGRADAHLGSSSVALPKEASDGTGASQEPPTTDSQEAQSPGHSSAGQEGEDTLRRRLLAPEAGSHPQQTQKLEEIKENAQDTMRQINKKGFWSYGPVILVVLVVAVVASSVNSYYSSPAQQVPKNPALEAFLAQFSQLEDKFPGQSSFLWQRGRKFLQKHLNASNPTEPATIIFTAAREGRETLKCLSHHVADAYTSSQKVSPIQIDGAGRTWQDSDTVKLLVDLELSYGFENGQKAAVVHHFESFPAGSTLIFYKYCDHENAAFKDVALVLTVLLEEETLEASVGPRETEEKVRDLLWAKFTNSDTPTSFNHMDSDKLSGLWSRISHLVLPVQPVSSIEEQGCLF

[6] = optical density change of DRC41 E. coli – strain DRC41, OD650, 24 h, E. coli filamentation project, primary screen (AID 1093);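 further: MC1000 strain lacking acrAB efflux and sulA so SOS filamentation is blocked; test concentration not given here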; conditions: E. coli DRC41 growth, higher = more signal, called active from +8 up or from −8 down
[7] = probe aLefty2 binding to arrayed compounds – biochemical, biotinylated probe, 635/667 nm fluorescence, primary screen (AID 1094); conditions: small-molecule microarray, higher = more signal;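 further: score merges spot fluorescence near 667 nm with spot signal-to-noise ratio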
[8] = test system: Noggin (protein binding on small-molecule microarray); assay: small molecules binding Noggin protein – biochemical, 635/667 nm fluorescence, primary screen (AID 1095); conditions: 635 nm fluorescence, higher = more signal;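 further: score merges 667 nm feature fluorescence with signal to noise over triplicate slides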
[9] = target: Neurogenic locus notch homolog protein 3 (Homo sapiens) (UniProt Q9UM47); assay: small molecules binding NOTCH3 protein – biochemical, 635/667 nm fluorescence, primary screen (AID 1096); conditions: small-molecule microarray, 635 nm fluorescence, higher = more signal
Sequence of Neurogenic locus notch homolog protein 3 (Homo sapiens) (Q9UM47 whole entry, looked up): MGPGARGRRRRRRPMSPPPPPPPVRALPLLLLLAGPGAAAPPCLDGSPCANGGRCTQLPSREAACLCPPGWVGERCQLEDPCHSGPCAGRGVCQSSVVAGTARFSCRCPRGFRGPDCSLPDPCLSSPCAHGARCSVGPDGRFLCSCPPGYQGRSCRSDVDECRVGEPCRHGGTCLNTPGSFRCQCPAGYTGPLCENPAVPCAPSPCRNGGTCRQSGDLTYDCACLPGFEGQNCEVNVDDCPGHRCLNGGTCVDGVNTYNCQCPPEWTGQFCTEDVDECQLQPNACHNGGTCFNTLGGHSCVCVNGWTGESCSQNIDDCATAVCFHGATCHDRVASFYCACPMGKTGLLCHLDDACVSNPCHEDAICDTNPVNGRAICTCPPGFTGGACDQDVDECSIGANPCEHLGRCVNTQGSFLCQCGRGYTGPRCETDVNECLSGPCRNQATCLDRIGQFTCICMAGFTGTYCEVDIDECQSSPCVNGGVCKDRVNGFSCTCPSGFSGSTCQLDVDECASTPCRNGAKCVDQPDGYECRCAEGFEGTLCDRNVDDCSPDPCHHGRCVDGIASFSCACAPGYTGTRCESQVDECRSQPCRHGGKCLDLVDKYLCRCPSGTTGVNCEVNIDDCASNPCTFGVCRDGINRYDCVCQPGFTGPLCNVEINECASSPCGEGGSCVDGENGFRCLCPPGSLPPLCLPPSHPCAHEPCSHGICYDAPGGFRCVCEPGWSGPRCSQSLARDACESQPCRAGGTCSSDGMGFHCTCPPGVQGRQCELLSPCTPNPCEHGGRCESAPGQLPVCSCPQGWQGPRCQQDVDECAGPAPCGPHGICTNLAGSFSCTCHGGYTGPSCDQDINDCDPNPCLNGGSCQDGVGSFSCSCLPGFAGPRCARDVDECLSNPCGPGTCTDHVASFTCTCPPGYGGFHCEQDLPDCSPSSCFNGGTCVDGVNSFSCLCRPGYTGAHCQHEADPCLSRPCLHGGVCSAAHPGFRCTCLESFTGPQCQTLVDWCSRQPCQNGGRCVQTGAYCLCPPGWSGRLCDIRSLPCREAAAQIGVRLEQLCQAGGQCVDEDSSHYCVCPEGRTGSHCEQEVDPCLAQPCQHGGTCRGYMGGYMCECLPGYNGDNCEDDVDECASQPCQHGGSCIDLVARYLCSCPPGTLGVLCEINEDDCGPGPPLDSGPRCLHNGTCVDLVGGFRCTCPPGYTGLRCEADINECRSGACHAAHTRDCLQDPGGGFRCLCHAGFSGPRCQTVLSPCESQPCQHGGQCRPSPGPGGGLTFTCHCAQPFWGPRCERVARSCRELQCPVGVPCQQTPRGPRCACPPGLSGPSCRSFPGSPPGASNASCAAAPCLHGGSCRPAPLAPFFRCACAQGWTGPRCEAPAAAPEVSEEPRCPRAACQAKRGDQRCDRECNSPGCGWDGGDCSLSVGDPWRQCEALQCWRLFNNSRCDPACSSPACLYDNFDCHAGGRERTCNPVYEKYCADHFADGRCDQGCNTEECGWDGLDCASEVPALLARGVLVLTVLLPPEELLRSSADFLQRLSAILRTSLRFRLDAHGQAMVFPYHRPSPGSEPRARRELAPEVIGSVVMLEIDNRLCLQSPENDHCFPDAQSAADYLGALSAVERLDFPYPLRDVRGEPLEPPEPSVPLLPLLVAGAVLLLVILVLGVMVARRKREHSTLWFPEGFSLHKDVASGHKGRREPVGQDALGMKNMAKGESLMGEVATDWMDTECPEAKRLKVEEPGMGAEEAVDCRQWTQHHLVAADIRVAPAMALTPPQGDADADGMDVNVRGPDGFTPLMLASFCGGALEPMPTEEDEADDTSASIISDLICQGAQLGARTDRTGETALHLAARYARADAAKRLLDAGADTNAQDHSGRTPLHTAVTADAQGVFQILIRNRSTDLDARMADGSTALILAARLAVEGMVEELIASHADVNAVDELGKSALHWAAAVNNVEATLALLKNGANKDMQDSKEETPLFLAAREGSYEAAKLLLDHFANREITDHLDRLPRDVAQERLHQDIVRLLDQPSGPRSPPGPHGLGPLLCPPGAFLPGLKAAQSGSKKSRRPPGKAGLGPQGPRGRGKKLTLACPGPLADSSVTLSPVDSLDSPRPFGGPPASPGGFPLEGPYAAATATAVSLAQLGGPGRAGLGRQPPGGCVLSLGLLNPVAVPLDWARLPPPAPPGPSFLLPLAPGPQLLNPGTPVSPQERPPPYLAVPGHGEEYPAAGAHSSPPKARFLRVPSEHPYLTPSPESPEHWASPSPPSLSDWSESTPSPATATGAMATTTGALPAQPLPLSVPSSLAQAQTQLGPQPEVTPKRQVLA

[10] = probe aEGFR binding to arrayed compounds – biochemical, biotinylated probe, 635/667 nm fluorescence, primary screen (AID 1097); conditions: small-molecule microarray, higher = more signal;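 further: probe is a biotinylated anti-EGFR antibody binding compounds printed on slides; score combines fluorescence near 667 nm and signal to noise of each spot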
[11] = test system: Plasmodium falciparum Sir2 (PF13_0152, Sir2A); assay: Plasmodium falciparum Sir2A binding compounds – biochemical, small-molecule microarray, 635 nm fluorescence, primary screen (AID 1098); conditions: fluorescence 635 nm, higher = more signal;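 further: score merges spot fluorescence intensity with its signal-to-noise ratio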
[12] = probe aDKK1 binding to arrayed compounds – biochemical, biotinylated probe, 635/667 nm fluorescence, primary screen (AID 1099); conditions: small-molecule microarray, higher = more signal;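 further: score merges 667nm spot fluorescence with signal to noise across triplicate slides; reference of the scale not given here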
[13] = probe aCHRDL2 binding to arrayed compounds – biochemical, biotinylated probe, 635/667 nm fluorescence, primary screen (AID 1100); conditions: small-molecule microarray, higher = more signal
[14] = change in splice reporter luminescence, either direction, cell-based, HEK293, spliceosome inhibition project, primary screen (AID 1101); conditions: HEK293 splicing luciferase reporter, 24 h, higher = more signal, called active from +8 up or from −8 down;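 further: HEK293 cells carrying a splicing-competent luciferase reporter gene; test concentration not given here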
[15] = target: Fibroblast growth factor 10 (Homo sapiens) (UniProt O15520); assay: compounds binding fibroblast growth factor 10 – biochemical, small-molecule microarray, 635 nm fluorescence, primary screen (AID 1102); conditions: FGF10 binding, fluorescence 635 nm, higher = more signal
Sequence of Fibroblast growth factor 10 (Homo sapiens) (O15520 whole entry, looked up): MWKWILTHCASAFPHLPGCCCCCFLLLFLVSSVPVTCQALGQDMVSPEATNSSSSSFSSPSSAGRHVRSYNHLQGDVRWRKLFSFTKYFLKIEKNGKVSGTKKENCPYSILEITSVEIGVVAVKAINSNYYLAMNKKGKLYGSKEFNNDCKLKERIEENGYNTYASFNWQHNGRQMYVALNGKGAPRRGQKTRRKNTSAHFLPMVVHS

[16] = test system: glycogen synthase kinase-3 (GSK3A per assay name; protocol says GSK3B); assay: compounds binding glycogen synthase kinase-3 – biochemical, small-molecule microarray, 635 nm fluorescence, GSK3A, primary screen (AID 1103); conditions: fluorescence 635 nm, higher = more signal; further: the record names both GSK3A and GSK3B
[17] = target: Epidermal growth factor receptor (Homo sapiens) (UniProt P00533); assay: compounds binding epidermal growth factor receptor – biochemical, small-molecule microarray, 635 nm fluorescence, primary screen (AID 1104); conditions: EGFR binding, higher = more signal;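 further: score merges 667 nm emission intensity with spot signal to noise over triplicate slides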
Sequence of Epidermal growth factor receptor (Homo sapiens) (P00533 whole entry, looked up): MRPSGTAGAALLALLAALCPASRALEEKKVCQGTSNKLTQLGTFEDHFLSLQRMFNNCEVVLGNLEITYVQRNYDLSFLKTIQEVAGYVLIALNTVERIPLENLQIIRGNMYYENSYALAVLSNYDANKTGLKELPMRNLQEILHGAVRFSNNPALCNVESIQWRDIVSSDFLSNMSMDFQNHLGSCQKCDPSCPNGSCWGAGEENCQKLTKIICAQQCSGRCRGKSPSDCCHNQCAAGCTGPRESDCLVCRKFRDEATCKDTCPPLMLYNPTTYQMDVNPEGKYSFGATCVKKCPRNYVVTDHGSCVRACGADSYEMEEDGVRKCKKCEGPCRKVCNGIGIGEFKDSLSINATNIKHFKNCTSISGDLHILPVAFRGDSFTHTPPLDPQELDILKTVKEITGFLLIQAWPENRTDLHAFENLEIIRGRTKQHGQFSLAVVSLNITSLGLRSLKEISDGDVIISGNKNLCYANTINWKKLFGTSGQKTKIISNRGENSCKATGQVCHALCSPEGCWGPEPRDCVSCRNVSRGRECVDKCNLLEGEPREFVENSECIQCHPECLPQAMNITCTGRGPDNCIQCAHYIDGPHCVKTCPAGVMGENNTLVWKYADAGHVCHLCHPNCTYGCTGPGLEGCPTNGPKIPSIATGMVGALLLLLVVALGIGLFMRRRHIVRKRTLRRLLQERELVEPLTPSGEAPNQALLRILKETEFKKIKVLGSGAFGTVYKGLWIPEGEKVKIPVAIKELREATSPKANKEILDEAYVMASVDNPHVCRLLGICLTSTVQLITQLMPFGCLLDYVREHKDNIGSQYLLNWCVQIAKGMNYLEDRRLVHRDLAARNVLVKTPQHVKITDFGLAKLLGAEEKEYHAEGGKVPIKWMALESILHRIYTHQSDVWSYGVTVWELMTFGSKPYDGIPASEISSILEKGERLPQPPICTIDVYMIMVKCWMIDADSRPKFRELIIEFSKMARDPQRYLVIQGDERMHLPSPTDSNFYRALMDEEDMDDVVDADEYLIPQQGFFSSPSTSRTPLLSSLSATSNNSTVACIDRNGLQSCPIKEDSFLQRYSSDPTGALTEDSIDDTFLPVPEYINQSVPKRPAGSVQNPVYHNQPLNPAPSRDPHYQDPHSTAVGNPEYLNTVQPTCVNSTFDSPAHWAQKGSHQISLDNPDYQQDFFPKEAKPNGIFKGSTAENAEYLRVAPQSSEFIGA

[18] = target: Follistatin-related protein 3 (Homo sapiens) (UniProt O95633); assay: compounds binding follistatin-related protein 3 – biochemical, small-molecule microarray, 635 nm fluorescence, primary screen (AID 1105); conditions: FSTL3 binding, higher = more signal;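 further: score merges emission near 667 nm and signal to noise per printed spot across three slides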
Sequence of Follistatin-related protein 3 (Homo sapiens) (O95633 whole entry, looked up): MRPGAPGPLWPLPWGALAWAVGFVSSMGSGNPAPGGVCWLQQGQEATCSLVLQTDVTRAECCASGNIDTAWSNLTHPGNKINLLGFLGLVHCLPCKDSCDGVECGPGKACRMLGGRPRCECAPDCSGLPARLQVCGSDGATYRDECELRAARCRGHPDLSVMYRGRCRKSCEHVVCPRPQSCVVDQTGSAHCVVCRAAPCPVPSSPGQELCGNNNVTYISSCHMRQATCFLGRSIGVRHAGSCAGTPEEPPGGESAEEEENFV

[19] = target: Dickkopf-related protein 1 (Homo sapiens) (UniProt O94907); assay: small molecules binding DKK1 protein – biochemical, small-molecule microarray, 635 nm fluorescence scan, primary screen (AID 1106); conditions: higher = more signal;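 further: score merges emission near 667 nm with signal to noise over three replicate slides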
Sequence of Dickkopf-related protein 1 (Homo sapiens) (O94907 whole entry, looked up): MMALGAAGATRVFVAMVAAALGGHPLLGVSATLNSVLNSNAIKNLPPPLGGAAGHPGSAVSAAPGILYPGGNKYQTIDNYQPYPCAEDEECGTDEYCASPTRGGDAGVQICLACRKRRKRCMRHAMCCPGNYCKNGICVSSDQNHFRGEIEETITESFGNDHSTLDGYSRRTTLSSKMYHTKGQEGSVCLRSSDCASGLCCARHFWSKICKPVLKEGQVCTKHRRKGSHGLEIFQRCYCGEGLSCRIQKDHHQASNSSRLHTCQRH

[20] = test system: Inhibin beta A chain (activin A); assay: small molecules binding activin A – biochemical, small-molecule microarray, 635 nm fluorescence scan, primary screen (AID 1107); conditions: INHBA, higher = more signal;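 further: mouse activin A protein probed at 4.33 µg/mL on printed slides; score merges bound-protein fluorescence near 667 nm with spot signal-to-noise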

Row | Compound | composite z-score [1] | z-score [2] | z-score [3] | z-score [4] | composite z-score [5] | z-score [6] | composite z-score [7] | composite z-score [8] | composite z-score [9] | composite z-score [10] | composite z-score [11] | composite z-score [12] | composite z-score [13] | z-score [14] | composite z-score [15] | composite z-score [16] | composite z-score [17] | composite z-score [18] | composite z-score [19] | composite z-score [20]
1 | [N-]=[N+]=NCc1ccccc1C[C@]1(C(=O)NCc2ccccc2)N=C(c2ccc(OCCCO)cc2)O[C@H]1c1ccccc1N=[N+]=[N-] | 1.26 | 0.228 (inactive) | 1 (inactive) | 6.01 (inactive) | 3.17 | 0.368 (inactive) | 0.284 | 0.179 | 0.755 | 0.464 | 1.3 | 0.658 | 1.09 | 0.00592 (inactive) | 0.856 | 1.12 | -0.463 | 0.188 | -0.678 | -0.222
2 | CC(C)CN1CCc2nc(-c3ccccc3)c3c(c2CC1)CO[C@@H](C)C3 | -0.36 | 0.175 (inactive) | -0.327 (inactive) | -0.378 (inactive) | -0.39 | 0.102 (inactive) | 0.061 | 0.364 | 0.0668 | 0.0657 | -0.232 | 0.256 | -0.469 | 0.00565 (inactive) | 0.515 | 0.123 | 0.471 | 0.202 | 0.718 | 0.157
3 | CCc1cc2c(nc1CC)CCN(CCC(C)=NO[C@@H](C)c1cc(-c3c(C)cc(C)cc3C)no1)C2 | 0.608 | -0.889 (inactive) | -6.86 (inactive) | -1.26 (inactive) | 0.468 | -0.0254 (inactive) | -0.0765 | 0.343 | -1.5 | -0.172 | 0.856 | -0.227 | -0.286 | -0.596 (inactive) | -0.328 | -0.562 | -0.408 | -0.473 | -0.107 | 0.711
4 | CC(C)CON=C1C[C@@H](O)[C@@H](O)[C@@H]2[C@@H]3C(=O)N(Cc4ccccc4)C(=O)[C@@H]3CC[C@@H]12 | 0.517 | -0.443 (inactive) | -0.264 (inactive) | -0.682 (inactive) | 0.434 | 0.354 (inactive) | -0.099 | 0.484 | 0.59 | -0.0679 | -0.511 | -0.278 | -0.737 | -0.28 (inactive) | 0.5 | 0.649 | 0.571 | 0.617 | 0.836 | -0.269
5 | COc1ccc(-c2ccc3c(n2)CCCN3CC(O)CN2CCCc3nc(C)c(C)cc32)cc1 (stereo not given) | 1.43 | 0.0222 (inactive) | -0.411 (inactive) | -1.43 (inactive) | 1.13 | 0.682 (inactive) | 0.429 | 0.824 | 1.1 | 0.243 | 0.879 | 0.323 | 0.386 | -0.155 (inactive) | 0.817 | 0.871 | 0.691 | 0.995 | 1.39 | 1.6
